Each structure is given as a SMILES string. Results filed as inconclusive are left out. Active and inactive are the calls of the source.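 How the source made its calls, unless noted: active means viability at or below 27.92% in each of two runs, the all-compound median minus 4 SD; inconclusive means no clear call, values can overlap the other calls; inactive means the rest.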

A short description of experiment [1]: reducers of endogenous Her2 protein level, primary screen, SKBR3 breast tumor cells, AlphaScreen, ATP viability (AID 461;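 active means Her2 level under about 52% in both replicate screens, with viability over 70% of control, limit read from the data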;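 on Her2 level: lower value means less Her2 protein in the cells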;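 on viability: percent of carrier control wells set as 100% viability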). The settings on record: 18-24 h, measured here: SKBR3 viability, ATP luminescence, at 10 µM.
Experiment [2] deals with Receptor tyrosine-protein kinase erbB-2 (Homo sapiens) (UniProt P04626). The experiment is described as above. Particulars: 18-24 h, at 10 µM, stronger effect = lower value.
Receptor tyrosine-protein kinase erbB-2 (Homo sapiens), sequence (P04626 whole entry, looked up): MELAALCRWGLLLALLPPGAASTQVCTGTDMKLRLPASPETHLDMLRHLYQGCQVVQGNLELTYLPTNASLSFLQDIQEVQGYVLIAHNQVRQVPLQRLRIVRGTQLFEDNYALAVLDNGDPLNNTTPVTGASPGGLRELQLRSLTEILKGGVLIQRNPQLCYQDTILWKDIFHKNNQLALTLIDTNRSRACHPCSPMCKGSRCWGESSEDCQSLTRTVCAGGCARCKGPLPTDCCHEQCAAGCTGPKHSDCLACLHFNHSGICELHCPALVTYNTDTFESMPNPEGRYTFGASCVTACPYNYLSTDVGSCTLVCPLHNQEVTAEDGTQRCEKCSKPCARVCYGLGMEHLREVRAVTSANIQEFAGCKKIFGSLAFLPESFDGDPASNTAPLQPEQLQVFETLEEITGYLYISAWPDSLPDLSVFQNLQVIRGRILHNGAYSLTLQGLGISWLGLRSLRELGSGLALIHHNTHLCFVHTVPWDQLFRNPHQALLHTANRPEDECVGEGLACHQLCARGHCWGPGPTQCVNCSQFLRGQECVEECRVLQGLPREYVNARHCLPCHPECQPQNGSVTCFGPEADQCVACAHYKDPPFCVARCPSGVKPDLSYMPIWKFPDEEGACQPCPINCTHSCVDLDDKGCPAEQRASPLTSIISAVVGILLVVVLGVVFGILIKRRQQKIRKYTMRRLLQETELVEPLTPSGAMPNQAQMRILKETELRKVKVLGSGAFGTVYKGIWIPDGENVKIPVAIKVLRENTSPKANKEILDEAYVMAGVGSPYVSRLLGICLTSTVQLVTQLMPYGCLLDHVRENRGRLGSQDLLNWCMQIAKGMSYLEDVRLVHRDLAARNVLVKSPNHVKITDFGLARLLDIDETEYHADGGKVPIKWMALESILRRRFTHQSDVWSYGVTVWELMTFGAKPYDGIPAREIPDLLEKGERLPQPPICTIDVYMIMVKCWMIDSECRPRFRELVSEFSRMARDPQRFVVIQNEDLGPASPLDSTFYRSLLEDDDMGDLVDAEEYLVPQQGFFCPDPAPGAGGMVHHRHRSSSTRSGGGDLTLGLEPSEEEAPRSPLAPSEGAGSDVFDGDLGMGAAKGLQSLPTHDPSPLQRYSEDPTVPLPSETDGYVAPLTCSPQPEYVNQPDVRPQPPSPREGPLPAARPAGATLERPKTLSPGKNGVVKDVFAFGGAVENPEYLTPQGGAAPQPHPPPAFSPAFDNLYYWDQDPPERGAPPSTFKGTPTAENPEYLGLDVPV
The nature of experiment [3]: SK-BR-3 cell growth inhibitors, pilot screen, 24 h, human (AID 572;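 active means viability at or below 10% of carrier control in both of two separate runs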;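 further: compound exposure lasted between 18 and 24 h rather than exactly 24 h; 100% = carrier-treated control wells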). The settings on record: SK-BR-3 viability, CellTiter-Glo luminescence, at 10 µM, stronger effect = lower value. For orientation: Cellular ATP, detected with luciferase, serves as a proxy for viable cell number.
Experiment [4] is described as follows: HUVEC growth inhibition – cell-based, human, primary screen (AID 575;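 active means viability at or below 30% in both replicate assays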;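 further: 100% = median of untreated cell wells with 0.1% DMSO on each plate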). Particulars: HUVEC proliferation, CellTiter-Glo luminescence, 72 h; at 10 µM; stronger effect = lower value.
Experiment [5] is described as follows: growth inhibitors of H69AR lung tumor, primary screen, human, duplicate replicates (AID 580;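 active means viability at or under a set limit in both replicates, limit being median viability minus 3 SD, cut at about 48% in these data, passing the limit was not always enough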;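 further: 100% = mean luminescence of untreated wells and 0% = no signal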). Particulars: H69AR lung tumor cells viability, ATP luminescence, 72 h; at 10 µM; stronger effect = lower value.
Experiment [6] in a line: reversal of MRP1-mediated doxorubicin resistance, pilot screen, H69AR cells, doxorubicin co-treatment (AID 601;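 active means viability loss from added drug above about 55%, and viability with drug at most 40%, in both replicates, limit read from the data, passing the limit was not always enough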). The settings on record: CellTiter-Glo, 72 h, at 10 µM; for differential viability (reversal): stronger effect = higher value.
The nature of experiment [7]: 384-well plate pilot, post-Golgi transport modulator project, inhibition of yeast transport mutant growth (AID 636; in the data active means inhibition above about 31%). Particulars: absorbance 615 nm, about 18 h, stronger effect = higher value.
A short description of experiment [8]: growth suppression of yeast trafficking mutant, preliminary HTS, modulators of trafficking downstream of Golgi apparatus project, 1536-format plate, OD 615 nm (AID 637; in the data active means inhibition above about 30%). The settings on record: yeast transport mutant growth, absorbance 615 nm, 18 h; stronger effect = higher value.
The nature of experiment [9]: OD615 S. cerevisiae growth inhibition, permissive medium, pilot counter-assay, permissive growth control for S. cerevisiae lifespan shortening project (AID 705;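 active means growth inhibition above 25% in both replicates, a cutoff set 3 SD above the mean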). The settings on record: OD615, 24 h, at 10 µM, stronger effect = higher value.
A short description of experiment [10]: Restrictive medium S. cerevisiae growth inhibition, OD615, pilot screen of yeast lifespan reduction project, restrictive growth control (AID 706;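 active means growth inhibition above a set limit, 3 SD over mean compound inhibition, in both replicates, cut at about 43% in these data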;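 further: modified DeaD lifespan yeast strain shifted to restrictive glucose medium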). Particulars: OD615, 48 h, at 10 µM, stronger effect = higher value.
The nature of experiment [11]: viability gain of MRP-1-high H69AR cells under doxorubicin, pilot screen, MRP-1 activator project, CellTiter-Glo, duplicate (AID 807;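 active means viability increase at or above a cutoff of the median across tested compounds plus 3 SD, cut at about 8.5% in these data, passing the limit was not always enough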;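 further: compound pretreatment 18-22 h then 72 h combined with doxorubicin; 0% = doxorubicin alone and 100% = vehicle without doxorubicin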). The settings on record: H69AR viability with doxorubicin, CellTiter-Glo luminescence; at 10 µM; stronger effect = higher value.
Experiment [12] can be described thus: growth suppression of beta-catenin knockout HCT116, pilot screen, human colon tumor cells (AID 823;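 active means cell viability at or below a set limit in both duplicate runs, the limit being the all-compound median minus 4 SD, cut at about 23% in these data, passing the limit was not always enough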;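 further: 0% = wells killed by 20 µM Hyamine and 100% = untreated DMSO cell wells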). Particulars: CellTiter-Glo, 60 h, at 10 µM, stronger effect = lower value.
A short description of experiment [13]: growth suppression of PTEN-deleted HCT116, pilot screen, cell-based, HCT116 clonal line, CellTiter-Glo (AID 824).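 Further: 0% = 20 µM Hyamine control and 100% = vehicle cell control.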 Particulars: 60 h, at 10 µM, stronger effect = lower value.
Experiment [14] is described as follows: inhibitors of the yeast RAM network, pilot screen, dse1pr::URA3 reporter, 5-FOA selection (AID 869;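 active means inhibition over a set limit, the all-compound mean plus 3 SD, in both replicate runs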;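 further: 0% = DMSO wells with no growth and 100% = 10 µM 1-NA-PP1 with full growth; RAM network block rescues cells from 5-FOA so hits raise OD615 growth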). The settings on record: S. cerevisiae dse1pr::URA3 5-FOA growth, OD615, 2 d; at 10 µM; stronger effect = higher value; strain carries analog-sensitive mutant Cbk1 kinase.
Experiment [15] is described as follows: RAM signaling pathway blockade in yeast – S. cerevisiae, Pdr1DBD-CYC8 efflux-inhibited sensitized strain, primary screen (AID 1298;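 active means RAM network inhibition above 8.4% in each of two replicates, 3 SD over the compound average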;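 further: 0% = DMSO untreated cells without growth and 100% = 10 µM 1-NA-PP1 full growth; higher means more yeast growth rescued from 5-FOA killing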). The settings on record: S. cerevisiae cbk1-as DSE1-URA3 strain, 5-FOA growth OD615, 2 d; at 50 µM; stronger effect = higher value.
Setting [16] is: H69AR cells + 2 uM doxorubicin, measured here: viability with 2 uM doxorubicin, stronger effect = lower value.
The mark [17] stands for this setting: H69AR cells, compound alone cytotoxicity.

For orientation: viability means a read-out of living cells in per cent, often relative to untreated cells. One may read the inhibition as the drop in the measured response relative to a control, in per cent. As for `COCCCNC(=O)Cn1cc2c(n1)CCC(C)C2` (stereo not given), the viability was 112% in experiment [1]; 112% (inactive) in [3]; 90.5% (inactive) in experiment [4]; 90.1% (inactive) in experiment [5]; 91.8% in experiment [6] (setting [16]); 90.1% in experiment [6] (setting [17]). Further, the viability in experiment [12] was 104% (inactive); in experiment [13], 102% (inactive). The Her2 level in [2] was 100% (inactive). Besides, in experiment [6] (H69AR cells + 2 uM doxorubicin), the differential viability (reversal) is -1.69% (inactive). Also, the figures for the inhibition in experiment [7], in [8] and in experiment [14] were 0% (inactive), 0.17% (inactive) and 1.82% (inactive), respectively. Besides, the growth inhibition in experiment [9] was -1.62% (inactive); in experiment [10] it was 5.27% (inactive). Also, the viability increase in experiment [11] was 0.05% (inactive). The RAM network inhibition in experiment [15] was -0.72% (inactive).
For the compound `O=C(Nc1ccc2c(c1)OCCO2)c1cnc2n(c1=O)CCS2`, the viability in [1] was 85.5%; in experiment [3], 85.5% (inactive); in experiment [4] it was 105% (inactive); in experiment [5], 79.4% (inactive); in experiment [6] (setting [16]) it was 78.7%; in experiment [6] (setting [17]), 79.4%. Besides, the viability in [12] is 106% (inactive); in [13], 104% (inactive). Moreover, the Her2 level in experiment [2] is 80.5% (inactive). In experiment [6] (H69AR cells + 2 uM doxorubicin), the differential viability (reversal) was 0.765% (inactive). The inhibition was 0.93% (inactive) in [7], -2.95% (inactive) in experiment [8] and 1.6% (inactive) in [14]. Also, the figures for the growth inhibition in [9] and in experiment [10] were -17.9% (inactive) and 2.96% (inactive), respectively. Besides, the viability increase in [11] is 3.01% (inactive). Besides, the RAM network inhibition in [15] is 4.19% (inactive).
`CCc1ccc(N2CC34C=CC(O3)C(C(=O)OC)C4C2=O)cc1` (stereo not given): the viability in experiment [1] was 102%; in experiment [3], 102% (inactive); in experiment [4], 96.7% (inactive); in experiment [5], 94.2% (inactive); in [6] (setting [16]), 82.2%; in [6] (setting [17]), 94.2%. The viability in [12] was 102% (inactive); in [13] it was 99.7% (inactive). Besides, the Her2 level in experiment [2] was 104% (inactive). Moreover, the differential viability (reversal) in experiment [6] (H69AR cells + 2 uM doxorubicin) is 12% (inactive). In addition, the inhibition was -2.8% (inactive) in experiment [7], -1.17% (inactive) in [8] and 0.255% (inactive) in experiment [14]. Moreover, the growth inhibition in experiment [9] is -6.25% (inactive); in experiment [10], 3.24% (inactive). Also, the viability increase in experiment [11] was 0.55% (inactive). For the same compound, the RAM network inhibition in [15] is 0.11% (inactive).
Take `Cc1cccc(C2CC(c3ccc(Cl)cc3)Nc3nc(N)nn32)c1` (stereo not given): the viability in [1] is 91%; in [3], 91% (inactive); in [4], 103% (inactive); in experiment [5] it was 96.6% (inactive); in [6] (setting [16]) it was 107%; in experiment [6] (setting [17]) it was 96.6%. The viability in experiment [12] was 82.1% (inactive); in experiment [13], 74.9% (inactive). The Her2 level in [2] is 113% (inactive). Also, in experiment [6] (H69AR cells + 2 uM doxorubicin), the differential viability (reversal) is -10.4% (inactive). The results for the inhibition in experiment [7], in [8] and in experiment [14] were 0.4% (inactive), -5.25% (inactive) and 0.01% (inactive), respectively. Moreover, the results for the growth inhibition in experiment [9] and in experiment [10] were 0.43% (inactive) and 23.9% (inactive), respectively. Moreover, in [11], the viability increase is 4.33% (inactive). Besides, the RAM network inhibition in [15] was 3.62% (inactive).
`Cc1cccc(-n2ncc3c(N4CCC5(CC4)OCCO5)ncnc32)c1`: the viability in [1] was 106%; in experiment [3], 106% (inactive); in experiment [4], 76% (inactive); in experiment [5], 42.6% (active); in experiment [6] (setting [16]), 53.8%; in [6] (setting [17]), 42.6%. For the same compound, the viability in experiment [12] is 78% (inactive); in experiment [13], 59.5% (inactive). Besides, the Her2 level in [2] is 92.5% (inactive). Further, the differential viability (reversal) in experiment [6] (H69AR cells + 2 uM doxorubicin) is -11.1% (inactive). For the same compound, the inhibition in experiment [7] is -4.4% (inactive); in experiment [8], -9.33% (inactive); in experiment [14] it was 1.75% (inactive). Further, the growth inhibition was -2.87% (inactive) in experiment [9] and -15.6% (inactive) in experiment [10]. Also, the viability increase in [11] was -7.22% (inactive). Besides, in experiment [15], the RAM network inhibition was 3.86% (inactive).

These data come from PubChem BioAssay.
